# Assay results taken from PubChem BioAssay (NCI).
# About 79,000 compounds went through this panel and 15% of them were active in at least one assay; those are over-represented in the sample as a whole. A number with no mark means an inactive call. Active and inactive are the calls of the source. No stated cut-off is given here; in the data, active means growth inhibition above about 70%; inactive means the rest.
# Tests used:
# [1] = NCI Yeast Anticancer Drug Screen. Data for the rad52 strain (AID 147);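 further: 0% = growth of vehicle-treated control cultures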; conditions: S. cerevisiae rad52 mutant growth inhibition, hits give high values
# Outline: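 Measured: yeast growth inhibition. System: strain with a defined DNA damage repair alteration. Reference: vehicle-treated control cultures.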
# [2] = NCI Yeast Anticancer Drug Screen. Data for the wt1 strain (AID 149);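 further: 0% = growth of vehicle-treated wt1 cultures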; conditions: S. cerevisiae wt1 strain (SPY 50644) growth inhibition, hits give high values
# Outline: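 Vehicle-normalised growth inhibition; strain wt1; compound exposure.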
# [3] = NCI Yeast Anticancer Drug Screen. Data for the rad50EPP+ strain (AID 151);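 further: 0% = growth of vehicle-treated control cultures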; conditions: S. cerevisiae rad50 mutant strain, hits give high values
# Outline: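 One strain with a rad50 alteration (rad50EPP+) was compound-treated, its growth then compared to that of vehicle controls.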
# [4] = NCI Yeast Anticancer Drug Screen. Data for the mgt1 strain (AID 153); conditions: S. cerevisiae mgt1 mutant growth inhibition, hits give high values
# Outline: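 After exposure of the mgt1 yeast mutant to compound, growth was measured and reported as inhibition compared with vehicle controls.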
# [5] = NCI Yeast Anticancer Drug Screen. Data for the rad50 strain (AID 155);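 further: 0% = growth of vehicle-only cultures of the same strain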; conditions: S. cerevisiae rad50 strain growth inhibition, hits give high values
# Outline: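 A DNA repair-deficient yeast mutant serves as the test organism; compound-induced growth inhibition is calculated against vehicle-treated cells.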
# [6] = NCI Yeast Anticancer Drug Screen. Data for the mec2-1 strain (AID 157); conditions: S. cerevisiae mec2-1 strain, hits give high values
# Outline: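 Test agents were screened against the mec2-1 yeast strain, with defined DNA repair or cell cycle alteration. Growth was scored as inhibition against vehicle-only controls.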
# [7] = NCI Yeast Anticancer Drug Screen. Data for the rad14 strain (AID 159);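 further: 0% = growth of vehicle-treated control cultures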; conditions: S. cerevisiae rad14 strain growth inhibition, hits give high values
# Outline: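 Vehicle-treated cultures served as the baseline for growth inhibition of a DNA repair-mutant yeast strain exposed to each compound.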
# [8] = NCI Yeast Anticancer Drug Screen. Data for the sgs1 mgt1 strain (AID 161);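 further: 0% = growth of cultures given vehicle only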; conditions: S. cerevisiae sgs1 mgt1 strain, hits give high values
# Outline: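 Genetically altered yeast, compound exposure, growth inhibition relative to vehicle.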
# [9] = NCI Yeast Anticancer Drug Screen. Data for the CLN2oe strain (AID 163);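 further: 0% = growth of vehicle-only control cultures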; conditions: S. cerevisiae CLN2oe strain, hits give high values
# Outline: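 Here, growth inhibition in a cell-cycle-altered yeast strain after compound exposure was quantified against vehicle control growth.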
# [10] = NCI Yeast Anticancer Drug Screen. Data for the cln2 rad14 strain (AID 165);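 further: 0% = growth equal to vehicle treated cultures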; conditions: S. cerevisiae cln2 rad14 strain, hits give high values
# Outline: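 Growth of compound-exposed yeast (cln2 rad14 genotype) measured and expressed as inhibition relative to vehicle.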
# [11] = NCI Yeast Anticancer Drug Screen. Data for the bub3 strain (AID 167); conditions: S. cerevisiae bub3 mutant strain, hits give high values
# Outline: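 Inhibition values come from growth of compound-treated mutant yeast normalised to vehicle-treated controls.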
# [12] = NCI Yeast Anticancer Drug Screen. Data for the wt2 strain (AID 169);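 further: 0% = growth of vehicle-treated yeast cultures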; conditions: S. cerevisiae wt2 strain growth inhibition, hits give high values
# Outline: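 Genetically defined yeast strains from a DNA-repair/cell-cycle panel were used. Compound-exposed yeast growth was measured, and the inhibition was calculated relative to vehicle treatment.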
# [13] = NCI Yeast Anticancer Drug Screen. Data for the mlh1 strain (AID 171);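 further: 0% = growth of vehicle-treated control cultures of the same strain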; conditions: S. cerevisiae mlh1 strain growth inhibition, hits give high values
# Outline: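 Here the genetically defined yeast mutant is grown with each compound, and the extent to which its growth falls below that of vehicle-exposed cells is reported.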
# [14] = NCI Yeast Anticancer Drug Screen. Data for the sgs1 strain (AID 173);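 further: 0% = growth of vehicle-only control cultures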; conditions: S. cerevisiae sgs1 mutant, hits give high values
# Outline: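 Relative growth inhibition, referenced to vehicle, was determined in a yeast strain with a defined alteration affecting DNA damage repair or cell cycle control after compound exposure.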
# [15] = NCI Yeast Anticancer Drug Screen. Data for the mlh1 rad18 strain (AID 175); conditions: S. cerevisiae mlh1 rad18 strain growth inhibition, hits give high values
# Outline: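 In this whole-cell yeast screen, a strain with altered DNA damage repair is challenged with compound, and its growth is measured against matched vehicle-treated controls.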
# [16] = NCI Yeast Anticancer Drug Screen. Data for the rad18 strain (AID 177); conditions: S. cerevisiae rad18 mutant growth inhibition, hits give high values
# Outline: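 Screen uses a yeast strain with a defined lesion in DNA damage repair; compound effect is read as loss of growth compared to untreated vehicle cultures.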
# [17] = at 5.0 µM (retest, dose inferred, filed as 0.5)
# [18] = at 50.0 µM (retest, dose inferred, filed as 5.0)
smiles,measurement,setting,value
O=Nc1cccnc1N=O,growth inhibition,[1]; at 1.2 µM,10%
same,growth inhibition,[1]; at 3.7 µM,31%
same,growth inhibition,[1]; at 11.0 µM,86% (active)
same,growth inhibition,[1]; at 33.0 µM,98% (active)
same,growth inhibition,[1]; at 100.0 µM,98% (active)
same,growth inhibition,[2]; at 1.2 µM,2%
same,growth inhibition,[2]; at 3.7 µM,10%
same,growth inhibition,[2]; at 11.0 µM,37%
same,growth inhibition,[2]; at 33.0 µM,99% (active)
same,growth inhibition,[2]; at 100.0 µM,99% (active)
same,growth inhibition,[3]; at 1.2 µM,-33%
same,growth inhibition,[3]; at 3.7 µM,14%
same,growth inhibition,[3]; at 11.0 µM,64%
same,growth inhibition,[3]; at 33.0 µM,97% (active)
same,growth inhibition,[3]; at 100.0 µM,98% (active)
same,growth inhibition,[4]; at 1.2 µM,5%
same,growth inhibition,[4]; at 3.7 µM,25%
same,growth inhibition,[4]; at 11.0 µM,79% (active)
same,growth inhibition,[4]; at 33.0 µM,99% (active)
same,growth inhibition,[4]; at 100.0 µM,99% (active)
same,growth inhibition,[5]; at 1.2 µM,7%
same,growth inhibition,[5]; at 3.7 µM,21%
same,growth inhibition,[5]; [17],66%
same,growth inhibition,[5]; at 11.0 µM,52%
same,growth inhibition,[5]; at 33.0 µM,98% (active)
same,growth inhibition,[5]; [18],99% (active)
same,growth inhibition,[5]; at 50.0 µM,99.5% (active)
same,growth inhibition,[5]; at 100.0 µM,98% (active)
same,growth inhibition,[6]; at 1.2 µM,7%
same,growth inhibition,[6]; at 3.7 µM,28%
same,growth inhibition,[6]; [17],27%
same,growth inhibition,[6]; at 11.0 µM,90% (active)
same,growth inhibition,[6]; at 33.0 µM,99% (active)
same,growth inhibition,[6]; [18],99% (active)
same,growth inhibition,[6]; at 50.0 µM,99.4% (active)
same,growth inhibition,[6]; at 100.0 µM,99% (active)
same,growth inhibition,[7]; at 1.2 µM,11%
same,growth inhibition,[7]; at 3.7 µM,36%
same,growth inhibition,[7]; at 11.0 µM,99% (active)
same,growth inhibition,[7]; at 33.0 µM,99% (active)
same,growth inhibition,[7]; at 100.0 µM,99% (active)
same,growth inhibition,[8]; [17],81% (active)
same,growth inhibition,[8]; [18],99% (active)
same,growth inhibition,[8]; at 50.0 µM,99.3% (active)
same,growth inhibition,[9]; at 1.2 µM,5%
same,growth inhibition,[9]; at 3.7 µM,13%
same,growth inhibition,[9]; at 11.0 µM,34%
same,growth inhibition,[9]; at 33.0 µM,99% (active)
same,growth inhibition,[9]; at 100.0 µM,98% (active)
same,growth inhibition,[10]; [17],19%
same,growth inhibition,[10]; [18],99% (active)
same,growth inhibition,[10]; at 50.0 µM,99.3% (active)
same,growth inhibition,[11]; at 1.2 µM,9%
same,growth inhibition,[11]; at 3.7 µM,31%
same,growth inhibition,[11]; [17],76% (active)
same,growth inhibition,[11]; at 11.0 µM,86% (active)
same,growth inhibition,[11]; at 33.0 µM,98% (active)
same,growth inhibition,[11]; [18],99% (active)
same,growth inhibition,[11]; at 50.0 µM,99.5% (active)
same,growth inhibition,[11]; at 100.0 µM,98% (active)
same,growth inhibition,[12]; at 1.2 µM,2%
same,growth inhibition,[12]; at 3.7 µM,16%
same,growth inhibition,[12]; at 11.0 µM,59%
same,growth inhibition,[12]; at 33.0 µM,99% (active)
same,growth inhibition,[12]; at 100.0 µM,99% (active)
same,growth inhibition,[13]; at 1.2 µM,5%
same,growth inhibition,[13]; at 3.7 µM,21%
same,growth inhibition,[13]; at 11.0 µM,83% (active)
same,growth inhibition,[13]; at 33.0 µM,98% (active)
same,growth inhibition,[13]; at 100.0 µM,99% (active)
same,growth inhibition,[14]; at 1.2 µM,18%
same,growth inhibition,[14]; at 3.7 µM,63%
same,growth inhibition,[14]; at 11.0 µM,97% (active)
same,growth inhibition,[14]; at 33.0 µM,99% (active)
same,growth inhibition,[14]; at 100.0 µM,99% (active)
same,growth inhibition,[15]; [17],94% (active)
same,growth inhibition,[15]; [18],99% (active)
same,growth inhibition,[15]; at 50.0 µM,99.6% (active)
same,growth inhibition,[16]; at 1.2 µM,35%
same,growth inhibition,[16]; at 3.7 µM,86% (active)
same,growth inhibition,[16]; at 11.0 µM,94% (active)
same,growth inhibition,[16]; at 33.0 µM,98% (active)
same,growth inhibition,[16]; at 100.0 µM,98% (active)
C=CC(C)(O)CCC1C(=C)C(O)CC2C(C)(C)CCCC12C (stereo unspecified),growth inhibition,[1]; at 1.2 µM,27%
same,growth inhibition,[1]; at 3.7 µM,26%
same,growth inhibition,[1]; at 11.0 µM,27%
same,growth inhibition,[1]; at 33.0 µM,54%
same,growth inhibition,[1]; at 100.0 µM,72% (active)
same,growth inhibition,[2]; at 1.2 µM,-26%
same,growth inhibition,[2]; at 3.7 µM,-10%
same,growth inhibition,[2]; at 11.0 µM,-17%
same,growth inhibition,[2]; at 33.0 µM,-11%
same,growth inhibition,[2]; at 100.0 µM,69%
same,growth inhibition,[3]; at 1.2 µM,4%
same,growth inhibition,[3]; at 3.7 µM,-6%
same,growth inhibition,[3]; at 11.0 µM,12%
same,growth inhibition,[3]; at 33.0 µM,0%
same,growth inhibition,[3]; at 100.0 µM,-40%
same,growth inhibition,[4]; at 1.2 µM,-4%
same,growth inhibition,[4]; at 3.7 µM,-16%
same,growth inhibition,[4]; at 11.0 µM,-24%
same,growth inhibition,[4]; at 33.0 µM,14%
same,growth inhibition,[4]; at 100.0 µM,66%
same,growth inhibition,[5]; at 1.2 µM,15%
same,growth inhibition,[5]; at 3.7 µM,19%
same,growth inhibition,[5]; [17],36%
same,growth inhibition,[5]; at 11.0 µM,19%
same,growth inhibition,[5]; at 33.0 µM,61%
same,growth inhibition,[5]; [18],43%
same,growth inhibition,[5]; at 50.0 µM,63.6%
same,growth inhibition,[5]; at 100.0 µM,84% (active)
same,growth inhibition,[6]; at 1.2 µM,-3%
same,growth inhibition,[6]; at 3.7 µM,9%
same,growth inhibition,[6]; [17],48%
same,growth inhibition,[6]; at 11.0 µM,-10%
same,growth inhibition,[6]; at 33.0 µM,4%
same,growth inhibition,[6]; [18],52%
same,growth inhibition,[6]; at 50.0 µM,44.5%
same,growth inhibition,[6]; at 100.0 µM,50%
same,growth inhibition,[7]; at 1.2 µM,-7%
same,growth inhibition,[7]; at 3.7 µM,-20%
same,growth inhibition,[7]; at 11.0 µM,-18%
same,growth inhibition,[7]; at 33.0 µM,40%
same,growth inhibition,[7]; at 100.0 µM,80% (active)
same,growth inhibition,[8]; [17],-23%
same,growth inhibition,[8]; [18],81% (active)
same,growth inhibition,[8]; at 50.0 µM,80.5% (active)
same,growth inhibition,[9]; at 1.2 µM,-8%
same,growth inhibition,[9]; at 3.7 µM,-34%
same,growth inhibition,[9]; at 11.0 µM,-8%
same,growth inhibition,[9]; at 33.0 µM,-16%
same,growth inhibition,[9]; at 100.0 µM,28%
same,growth inhibition,[10]; [17],50%
same,growth inhibition,[10]; [18],66%
same,growth inhibition,[10]; at 50.0 µM,16.7%
same,growth inhibition,[11]; at 1.2 µM,-4%
same,growth inhibition,[11]; at 3.7 µM,7%
same,growth inhibition,[11]; [17],19%
same,growth inhibition,[11]; at 11.0 µM,1%
same,growth inhibition,[11]; at 33.0 µM,31%
same,growth inhibition,[11]; [18],80% (active)
same,growth inhibition,[11]; at 50.0 µM,73% (active)
same,growth inhibition,[11]; at 100.0 µM,69%
same,growth inhibition,[12]; at 1.2 µM,-2%
same,growth inhibition,[12]; at 3.7 µM,-12%
same,growth inhibition,[12]; at 11.0 µM,-13%
same,growth inhibition,[12]; at 33.0 µM,28%
same,growth inhibition,[12]; at 100.0 µM,69%
same,growth inhibition,[13]; at 1.2 µM,-4%
same,growth inhibition,[13]; at 3.7 µM,-12%
same,growth inhibition,[13]; at 11.0 µM,-17%
same,growth inhibition,[13]; at 33.0 µM,9%
same,growth inhibition,[13]; at 100.0 µM,42%
same,growth inhibition,[14]; at 1.2 µM,11%
same,growth inhibition,[14]; at 3.7 µM,23%
same,growth inhibition,[14]; at 11.0 µM,20%
same,growth inhibition,[14]; at 33.0 µM,53%
same,growth inhibition,[14]; at 100.0 µM,72% (active)
same,growth inhibition,[15]; [17],23%
same,growth inhibition,[15]; [18],45%
same,growth inhibition,[15]; at 50.0 µM,63.9%
same,growth inhibition,[16]; at 1.2 µM,-14%
same,growth inhibition,[16]; at 3.7 µM,-19%
same,growth inhibition,[16]; at 11.0 µM,-15%
same,growth inhibition,[16]; at 33.0 µM,49%
same,growth inhibition,[16]; at 100.0 µM,80% (active)
